In ChEMBL document CHEMBL3433997, “St. Jude Leishmania screening dataset” (2016):

Target: Solute carrier family 2, facilitated glucose transporter member 1 (Homo sapiens) (UniProt P11166)
Assay: ST_JUDE_LEISH: Cytotoxicity at 2uM final concentration against transgenic Leishmania Mexicana promastigotes LmGLUT1 that are glucose transport deficient and complemented with the human glucose transporter GLUT1. Activity is measured by DNA content using SYBR green in vitro
Format: functional

Chain of Solute carrier family 2, facilitated glucose transporter member 1 (Homo sapiens) (P11166 whole entry): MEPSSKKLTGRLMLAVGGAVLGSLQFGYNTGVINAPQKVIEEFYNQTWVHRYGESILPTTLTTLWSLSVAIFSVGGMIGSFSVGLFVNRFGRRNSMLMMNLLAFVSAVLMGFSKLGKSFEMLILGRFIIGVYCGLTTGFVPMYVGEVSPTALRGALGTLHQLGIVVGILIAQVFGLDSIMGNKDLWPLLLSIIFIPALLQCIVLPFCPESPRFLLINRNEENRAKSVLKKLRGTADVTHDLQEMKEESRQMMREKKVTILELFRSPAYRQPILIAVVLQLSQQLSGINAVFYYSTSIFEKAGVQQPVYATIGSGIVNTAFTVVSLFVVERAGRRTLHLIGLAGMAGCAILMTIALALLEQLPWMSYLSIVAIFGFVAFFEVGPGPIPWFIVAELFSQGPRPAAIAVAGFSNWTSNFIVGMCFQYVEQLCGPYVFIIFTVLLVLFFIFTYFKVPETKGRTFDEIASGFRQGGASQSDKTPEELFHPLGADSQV

Compound | inhibition
Cc1cc(N[C@@H](Cc2ccccc2)C(=O)NCCc2ccccc2)nc(NCCc2ccccc2)n1 | 4.48%
O=S(=O)(NCCN1CCCC1)c1ccc(-c2ccc(CNCc3ccc(F)cc3)cc2)s1 | 7.34%
NC(=O)c1cccc(C(=O)Nc2cccc(-c3ccc(-c4nc5cc(C(F)(F)F)ccc5[nH]4)cc3)c2)c1 | 0.31%
Oc1ccc(CCNc2nc(NCCCOc3cccc(-c4ccccc4)c3)nc(N3CCNCC3)n2)cc1 | 2.65%
CNc1ccc(CNCc2ccc(-c3ccc(-c4nc5cc(F)ccc5[nH]4)cc3)cc2)cc1 | 3.2%
O=C(Nc1ccc(Cl)cc1)Nc1cccc(-c2cccc(-c3nc4cc(C(F)(F)F)ccc4[nH]3)c2)c1 | -0.58%
CC(=O)Nc1ccc(C#Cc2ccc(-c3c(C)[nH]c(C)c(Cl)c3=O)cc2)cc1 | 1.3%
CC1(C)N=C(N)N=C(N)N1c1ccc(Cl)c(Cl)c1 | -1.25%
Cc1cc(CNCCCCCCNCc2ccc(-c3ccccc3)cc2)ccc1O | 7.54%
Cc1cccc2nc(-c3ccc(-c4cccc(CN5CCN(CC6CCCN(C)C6)CC5)c4)s3)[nH]c12 (centres undefined) | 7.18%
CCCN(CC1CC1)c1ncc(-c2ccccc2CNCc2ccccc2O)cn1 | 11.8%
COc1ccc(CCc2ccc(-c3c(C)[nH]c(C)c(Cl)c3=O)cc2)cc1 | 2.55%
COC(=O)c1cc2cccc(NC[C@@H](C)NC[C@H](O)c3cccc(Cl)c3)c2[nH]1 | -0.1%
CN(C)CCCNc1nccc(N(C)c2ccc(NC(=O)Nc3cc(C(F)(F)F)ccc3F)cc2)n1 | 1.93%
Cn1cnc(-c2ccc3c(c2)CCN(CCC2CCC(NC(=O)/C=C/c4ccc(F)cc4)CC2)CC3)c1 (centres undefined) | 54.7%
OCC1CCN(Cc2ccc(-c3ccc(-c4nc5ccccc5[nH]4)cc3)cc2)CC1 | 6.11%
O=S(=O)(NCCN1CCCC1)c1ccc(-c2ccc(CNCc3ccc(F)cc3)cc2)cc1 | 7.2%
Cc1c(-c2cccc(CNCCc3ccc(Cl)cc3)c2)cnc(N)c1C | -3.87%
Cc1ccc(CN2CCCN(Cc3cccc(C(=O)Nc4ccc(C(C)(C)C)cc4)c3)CC2)s1 | 7.92%
CC(C)(C)c1ccc(/C=C/C(=O)NCCCCCN2CCC(c3c[nH]c4ccccc34)CC2)cc1 | 4.78%
CCOC(=O)c1ccc(NC(=O)Nc2cccc(-c3ccc(-c4nc5ccccc5[nH]4)cc3)c2)cc1 | 5.47%
c1cncc(CCNCc2ccc(-c3ccc(-c4nc5ccccc5[nH]4)s3)cc2)c1 | 8.43%
CCC(=O)Nc1ccc(Nc2nc(C)cc(N3CCCC3)n2)cc1 | 3.46%
CS(=O)(=O)CCCNCc1ccc(-c2cc3c(Nc4ccc(OCc5ccccc5)cc4)ncnc3cn2)o1 | 2.89%

Target: Hexose transporter 1 (Plasmodium falciparum) (UniProt O97467)
Assay: ST_JUDE_LEISH: Cytotoxicity at 2uM final concentration against transgenic Leishmania Mexicana promastigotes LmPfHT that are glucose transport deficient and complemented with the Plasmodium falciparum hexose transporter. Activity is measured by DNA content using SYBR green in vitro
Format: functional

Compound | inhibition
COc1ccc(CN2CCCC(OC(c3ccc(F)cc3)c3ccc(F)cc3)C2)c(O)c1 (centres undefined) | 8.89%
CCNc1cc(C(=O)N[C@@H](Cc2ccc(F)c(F)c2)[C@H](O)CNCc2cccc(OC)c2)cc(N2CCCCS2(=O)=O)c1 | 0.17%
O=C(Nc1cccc(-c2ccc(CN3CCNCC3)cc2)c1)c1cccc(Cl)c1 | -1.87%
CC(C)CNC(=O)c1ccnc(-c2ccc(CNCCCc3ccccc3)cc2)c1 | 3.19%
COc1ccc(CNCc2ccc(F)cc2)cc1-c1ccc(S(=O)(=O)NCCN2CCCC2)cc1 | 6.73%
Cc1cccc2nc(C3CCN(CC4CCN(C(=O)/C=C/c5ccc(Cl)c(Cl)c5)CC4)CC3)[nH]c12 | 11.5%
COc1ccc(-c2ccc(NC(=O)c3ccccc3)cc2)cc1CN1CCCN(C)CC1 | -0.14%
O=C(Nc1ccc2nc3n(c(=O)c2c1)CCCCC3)C(=O)N1CCN(c2ccc(F)cc2)CC1 | 9.84%
Cc1cc(C(=O)Nc2nc(-c3ccccn3)nc3ccsc23)no1 | 75.1%
O=[N+]([O-])c1cccc(C=NNc2nc(=Nc3ccccc3)[nH]c(=Nc3ccccc3)[nH]2)c1 | 7.8%
Cc1cc(NCCC(=O)NCc2cccc(F)c2)nc(Nc2ccccc2)n1 | 7.08%
NS(=O)(=O)c1cccc(Br)c1 | 0.12%
COc1cccc(CC(=O)N2CCC(n3c(C)nc4ccc(C)cc43)CC2)c1 | 1.46%
Clc1ccc2c(NCCNc3ccnc4cc(Cl)ccc34)ccnc2c1 | -2.22%
c1ccc2[nH]c(-c3ccc(-c4ccc(CN5CCN(c6ccncc6)CC5)cc4)s3)nc2c1 | 6.05%
Cn1nc(C(F)(F)F)c(-c2ccc(Br)cc2)c1NC(=O)Nc1ccc(F)cc1F | 1.19%
Cc1cc(N[C@@H](Cc2ccccc2)C(=O)NCCc2ccccc2)nc(NCCc2ccccc2)n1 | 3.79%
O=S(=O)(NCCN1CCCC1)c1ccc(-c2ccc(CNCc3ccc(F)cc3)cc2)s1 | 5.54%
NC(=O)c1cccc(C(=O)Nc2cccc(-c3ccc(-c4nc5cc(C(F)(F)F)ccc5[nH]4)cc3)c2)c1 | 4.83%
Oc1ccc(CCNc2nc(NCCCOc3cccc(-c4ccccc4)c3)nc(N3CCNCC3)n2)cc1 | 2.83%

Compound | inhibition
CNc1ccc(CNCc2ccc(-c3ccc(-c4nc5cc(F)ccc5[nH]4)cc3)cc2)cc1 | -0.46%
O=C(Nc1ccc(Cl)cc1)Nc1cccc(-c2cccc(-c3nc4cc(C(F)(F)F)ccc4[nH]3)c2)c1 | -0.83%
CC(=O)Nc1ccc(C#Cc2ccc(-c3c(C)[nH]c(C)c(Cl)c3=O)cc2)cc1 | 0.64%
CC1(C)N=C(N)N=C(N)N1c1ccc(Cl)c(Cl)c1 | 0.49%
Cc1cc(CNCCCCCCNCc2ccc(-c3ccccc3)cc2)ccc1O | 7.79%
Cc1cccc2nc(-c3ccc(-c4cccc(CN5CCN(CC6CCCN(C)C6)CC5)c4)s3)[nH]c12 (centres undefined) | -3.27%
CCCN(CC1CC1)c1ncc(-c2ccccc2CNCc2ccccc2O)cn1 | 8.72%
COc1ccc(CCc2ccc(-c3c(C)[nH]c(C)c(Cl)c3=O)cc2)cc1 | 3.51%
COC(=O)c1cc2cccc(NC[C@@H](C)NC[C@H](O)c3cccc(Cl)c3)c2[nH]1 | 1.58%
CN(C)CCCNc1nccc(N(C)c2ccc(NC(=O)Nc3cc(C(F)(F)F)ccc3F)cc2)n1 | -0.78%
Cn1cnc(-c2ccc3c(c2)CCN(CCC2CCC(NC(=O)/C=C/c4ccc(F)cc4)CC2)CC3)c1 (centres undefined) | 70.5%
OCC1CCN(Cc2ccc(-c3ccc(-c4nc5ccccc5[nH]4)cc3)cc2)CC1 | 5.06%
O=S(=O)(NCCN1CCCC1)c1ccc(-c2ccc(CNCc3ccc(F)cc3)cc2)cc1 | 6.71%
Cc1c(-c2cccc(CNCCc3ccc(Cl)cc3)c2)cnc(N)c1C | -2.81%
Cc1ccc(CN2CCCN(Cc3cccc(C(=O)Nc4ccc(C(C)(C)C)cc4)c3)CC2)s1 | 2.76%
CC(C)(C)c1ccc(/C=C/C(=O)NCCCCCN2CCC(c3c[nH]c4ccccc34)CC2)cc1 | 4.13%
CCOC(=O)c1ccc(NC(=O)Nc2cccc(-c3ccc(-c4nc5ccccc5[nH]4)cc3)c2)cc1 | 1.48%
c1cncc(CCNCc2ccc(-c3ccc(-c4nc5ccccc5[nH]4)s3)cc2)c1 | 6.34%
CCC(=O)Nc1ccc(Nc2nc(C)cc(N3CCCC3)n2)cc1 | 12.4%
CS(=O)(=O)CCCNCc1ccc(-c2cc3c(Nc4ccc(OCc5ccccc5)cc4)ncnc3cn2)o1 | 2.8%
